HCMV inh: human cytomegalovirus inhibition. HFF cells, HCMV-luciferase reporter, 72 h; active compounds read low. activity change, negative = inhibition, % at 57.5 µM. 410,000 tested, 4.5% active. AID 1259415; in the data active means activity change below about -60%; inconclusive means no clear call, values can overlap the other calls; inactive means above about -39%; further: on the % scale 0 is the no-effect control and ±100 the full control effect
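Cell-based, HFFs, 1000 cells/well, 16 h 37C; cpds in DMSO + HCMV-luc, MOI 1 PFU/cell; 72 h 37C; OneGlo luminescence after 5 min RT; norm. to buffer vs Salinomycin 10uM.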
Pf growth 48h: P. falciparum growth inhibition at 48 hours (one generation). 310,000 tested, 5.9% active. P. falciparum luciferase growth in erythrocytes, 48 h. AID 504832. Potency, µM (top dose mostly 28.7 µM), inactives show at the highest dose activity change, negative = inhibition, actives largely listed as inhibitors; further: potency means the concentration at half of the fitted maximal effect; on the % scale 0 is the no-effect control and ±100 the full control effect
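Erythrocytes infected with P. falciparum carrying an integrated firefly luciferase reporter (2% hematocrit, 0.1% parasitemia final) were exposed to compounds in RPMI 1640 with 0.5% Albumax at 37 C, 5% CO2. Growth inhibition was scored as reduced luminescence.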
Pf growth 96h: P. falciparum growth inhibition at 96 hours | 320,000 tested, 6.9% active | Potency, µM (series often up to 28.7 µM), for inactives: at the top dose activity change, negative = inhibition, most hits filed as inhibitors | P. falciparum luciferase reporter growth, 96 h | AID 504834; further: potency means the concentration at half of the fitted maximal effect; on the % scale 0 is the no-effect control and ±100 the full control effect
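Readout is luminescence from an integrated firefly luciferase in P. falciparum. Red cells, 2% hematocrit and 0.05% parasitemia final, were cultured with compound through two parasite generations (96 hours) at 37 C, 5% CO2.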
CHX counter: counter-screen hit for Shiga toxin inhibitors, cycloheximide | max response, % | 300,000 tested, 12% active | cell reporter, cycloheximide protein synthesis inhibition counterscreen | AID 2314; in the data active means max response mostly above about 13%, no sharp cut-off; inactive means mostly below about 14%; further: read at 38.3 µM for the half of the compounds with a filed dose; 0% is about no effect
Shiga toxin inh: blocks Shiga toxin action in Vero cells; Vero cells, Shiga toxin protein synthesis inhibition reporter; inhibition, % at 38.7 µM; 290,000 tested, 9.2% active; AID 2315; in the data active means inhibition mostly above about 28%, no sharp cut-off; inactive means mostly below about 43%; further: 0% is about no effect
HCV inhibitor: inhibitors of hepatitis C virus infection; Huh7.5.1 HCVcc-Cre infection, luciferase reporter, 44 h; Potency, µM (doses to about 41.8 µM), without a hit: top-dose activity change, negative = inhibition, usual class: inhibitors; 340,000 tested, 3.4% active; further: potency means the concentration at half of the fitted maximal effect; on the % scale 0 is the no-effect control and ±100 the full control effect
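Luciferase read-out (15 sec integration) after a 15 min room-temperature substrate step quantifies HCVcc-Cre infection. Cells, 1,000 per well, had compound added 4 h post-plating, then virus at ~0.5 moi, and were cultured 44 h.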
An asterisk follows results filed as active; ? = inconclusive; . = no result shown; [ ] = another dose, or the depositor's remark. Shown are actives, neighbours in structure and some others; about 21% of the full set was active somewhere. Unless noted, the call rests on the fitted dose curve; in most records, active means well fitted inhibition curve with a large enough effect; inconclusive means small, poorly fitted or top-dose-only effect, or another doubt; inactive means no such curve, though single readings can be large or run the other way.

SMILES	HCMV inh	Pf growth 48h	Pf growth 96h	CHX counter	Shiga toxin inh	HCV inhibitor
O=C(OCN1C(=O)c2ccccc2C1=O)c1cccnc1SC(F)F	5	3%	5%	-7	-8	32%
c1ccc(Nc2nc(N3CCCC3)nc(N3CCOCC3)n2)cc1	22	.	.	.	.	.
Cc1cc(Nc2ccc(Cl)cc2)n2ncnc2n1	20	?	32%	1	-7	-2%
CC(C)=CCOc1ccc2ccc(=O)oc2c1	-17	61%	113%	21*	35*	-3%
Cc1ccc(Nc2ncnc3c2oc2ccccc23)cc1	81	.	33%	45*	100	-20%
COC(=O)c1c(NC(NC(=O)C(C)C)C(Cl)(Cl)Cl)sc2c1CCC2 (centres undefined)	?	?	-12%	-3	19	?
C=CCn1c(SCC(=O)N2CC(=O)Nc3ccccc32)nc2scc(-c3ccccc3)c2c1=O	27	8.3µM*	4.7µM*	2	-19	-18%
COc1ccc(C(=O)c2c(C(F)(F)F)oc3c2C(=O)c2ccccc2C3=O)cc1OC	-103*	.	?	10	3	?
COc1ccc(NC(=O)CCN2CCC(C)CC2)cc1	25	16%	-58%	-5	-9	-14%
Cc1cccc(CC2C(=O)Nc3ccccc32)c1 (centres undefined)	-70*	.	.	.	.	.
COCCN(Cc1nc(C(c2ccccc2)c2ccccc2)no1)C(C)C	5	-21%	?	-2	-5	-2%
O=C(O)c1cc(N/N=C/c2ccc(OCc3ccccc3)cc2)ccc1Cl	15	353%	247%[5.75 µM]	72*	149*	10%
O=P(O)(O)O	.	1%	0%	.	.	.
c1ccc(NN(Cc2ccccn2)c2ccccc2)cc1	-3	.	.	.	.	.
O=C(COC(=O)C12CC3CC(CC(O)(C3)C1)C2)Nc1cccc(Br)c1	-102*	159%	88%	.	.	3%
CCc1ccc(/C=C2\Oc3cc(OC(=O)N4CCOCC4)ccc3C2=O)cc1	30	?	10µM*	-1	-3	18%
O=C(N/N=C/c1ccc([N+](=O)[O-])o1)c1ccccc1NS(=O)(=O)c1cccs1	?	?	?	-3	1	5%
CCC/C=N/NC(=O)c1cccc(Br)c1	-37	?	?	9	-6	32%
COc1cccc(CNS(=O)(=O)c2c(C)[nH]c(C)c2C(=O)N2CCCC2)c1	-15	-2%	14%	1	9	-2%
C/C(=N\NC(=O)C1CC1)c1ccc(Cl)c(Cl)c1	67	.	4.1µM*	4	-15	0%
Cc1ccc(-n2nc3c(=O)n(CCCC(=O)NC(C)c4ccccc4)nc(C)c3c2C)cc1 (centres undefined)	22	.	.	.	.	.
O=C1NC(=S)N/C1=C/C=C/c1ccccc1	-13	10%	?	43*	35	12%
COc1cc2[nH]c(=O)n(CCCCCC(=O)NCCc3ccccc3)c(=O)c2cc1OC	2	.	.	.	.	.
Cc1nc2sc(C(c3cccs3)N3CC(C)CC(C)C3)c(O)n2n1 (centres undefined)	-10	6.6µM*	?	-3	-12	1%
c1ccc(-c2nc(-c3cccnc3)n[nH]2)cc1	102	77%	89%	31*	17	-3%
SMILES	HCMV inh	Pf growth 48h	Pf growth 96h	CHX counter	Shiga toxin inh	HCV inhibitor
O=C1c2ccccc2-c2nnc(-c3ccc(F)cc3)cc21	0	-17%	?	42*	80*	-10%
CCN(CC)CCC#CC1(O)c2ccccc2-c2ccccc21	-16	-10%	3.3µM*	-4	.	-15%
Cc1ccsc1/C=N/N1CCN(c2ccccc2)CC1	38	43%	208%	71*	60*	-7%
CCn1c(SCC(=O)NC2CCCCC2)nc2c(c1=O)SCC2	-10	-23%	?	4	-26	.
COc1ccccc1CNC(=O)CSc1ccc(-c2sc(-c3ccccc3)nc2C)nn1	-10	.	.	.	.	.
CCOc1ccc(NC2c3ccccc3C(=O)N2c2ccc(Cl)cn2)cc1 (centres undefined)	37	32%	-63%	11*	68*	-4%
COc1ccc(Nc2nc(NCC3CCCO3)c3ccccc3n2)c(OC)c1 (centres undefined)	-91*	?	44%	-3	35	10µM*
O=C(Nc1ccc(Cl)c(Cl)c1)c1cccnc1	61	48%	?	35*	.	3%
Fc1ccccc1-c1nc(-c2ccc(-c3nn[nH]n3)cc2)no1	76	.	.	.	.	.
O=C(C[n+]1cccc(C(=O)N/N=C/c2ccc(Br)cc2)c1)c1ccccc1	0	?	-20%	.	.	?
O=C(NCC(=O)N1CCCCC1)c1ccc(Cl)cc1Cl	19	.	203%	49*	58*	3%
Cc1nnc2sc(SCc3ccccc3)nn2c1=O	.	10µM*	?	-1	-13	1%
COc1ccc2nc(NC(=O)C3CCN(C(=O)c4ccco4)CC3)sc2c1	2	4%	?	36*	144*	-3%
Cc1c(C(=O)NCc2cccnc2)oc2ccc(S(=O)(=O)N3CCCC(C)C3)cc12 (centres undefined)	-18	?	5.9µM*	0	22	-18%
Cc1ccccc1NC(=O)CSc1nc2c(oc3ccccc32)c(=O)n1-c1ccccc1F	-10	.	.	.	.	.
COc1ccc(S(=O)(=O)CCC(=O)Nc2ccc(OC)cc2OC)cc1	6	-9%	?	-2	-11	7%
CCN1CCN(c2ccc(S(=O)(=O)N3CCOCC3)cc2NC(=O)C(C)Oc2cccc(Cl)c2)CC1 (centres undefined)	-10	10µM*	?	.	.	?
CCC(=O)Nc1cccc(NC(=O)c2ccc3c(c2)OCCO3)c1	99	69%	.	50*	56*	?
C=CCNC(=O)CC(=O)N/N=C/c1ccc(C(=O)OC)cc1	-67*	17%	-2%	-3	1	5%
Cc1cc(C)cc(OCC(=O)Nc2cnn(CCCC(=O)O)c2)c1	-27	-12%	?	1	-8	13%
CN=c1scc(C)n1/N=C/c1cc(Br)c(O)c(OC)c1	-31	-23%	-10%	21*	56*	?
CC(=O)c1ccc2c(c1)c(C#N)c1ccccc1[n+]2[O-]	-13	37%	32%	4	28	?
CCOc1ccc(S(=O)(=O)NCCC(=O)Nc2cccc(C(=O)OC)c2)cc1	29	12%	36%	-1	14	-12%
Cc1ccc(C(=O)Nc2ccc(N3CCCC3)cc2)cc1	-7	288%	154%	26*	69*	-25%
